The values below come from PubChem BioAssay (EPA / NIEHS).

Values joined by “and” are separate entries in the source; they are usually repeats but may differ in a detail not shown here. Equal entries are not always repeated. Results filed as inconclusive are left out. Some compounds were tested as several samples or in several runs, with calls that do not always agree. Active and inactive are the calls of the source. How the source made its calls, unless noted: active means hit-call score of the fitted dose curve at least 0.9, where 1 is the maximum; inactive means score below 0.9.

For experiment [1], the target named is Bile acid receptor (Homo sapiens) (UniProt Q96RI1). As to the kind of experiment: ATG_FXR_TRANS: Attagene TRANS-FACTORIAL HepG2 Assay for Farnesoid X Receptor (FXR) (AID 2282979; active means hit-call score of the fitted dose curve at least 0.9, where 1 is the maximum;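 further: hits raise reporter mRNA above DMSO so AC50 marks FXR activation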). As to conditions: HepG2 Attagene TRANS FXR-GAL4 reporter transcription. In outline:
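HepG2 cells were transiently transfected with GAL4-UAS reporters driven by chimeric NR-Gal4 proteins and dosed for 24 h. Reporter mRNA was quantified by RT-PCR, fluorescent labelling, HpaI digestion and capillary electrophoresis, with gain of signal scored versus DMSO.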

Experiment [2] in a line: ATG_M_06_TRANS: Attagene TRANS-FACTORIAL HepG2 Assay for M06 Transcription Factor (Internal Marker) (AID 2282983; active means hit-call score of the fitted dose curve at least 0.9, where 1 is the maximum;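 further: reporter transcript level by RT-PCR then capillary electrophoresis fluorescence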). As to conditions: HepG2 Attagene TRANS M06 internal marker reporter. In outline:
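mRNA levels of a reporter transcript, quantified as FAM fluorescence on capillary electrophoresis, served as readout. HepG2 cells expressing exogenous GAL4-chimera reporter constructs were exposed for 24 h. Gain of signal over DMSO was evaluated.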

Experiment [3] is described as follows: ATG_M_32_TRANS: Attagene TRANS-FACTORIAL HepG2 Assay for M32 Transcription Factor (Internal Marker) (AID 2282984; active means hit-call score of the fitted dose curve at least 0.9, where 1 is the maximum;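 further: transcript level of a background control reporter unit measured by RT-PCR and capillary electrophoresis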). As to conditions: HepG2 Attagene TRANS M32 internal marker reporter. In outline:
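Read-out: fluorescent reporter cDNA fragments resolved by capillary electrophoresis after RT-PCR of total RNA. Transfected HepG2 cells were exposed to chemical for 24 h. Activity scored in the positive direction relative to DMSO.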

The target in experiment [4] is Nuclear receptor subfamily 4 group A member 2 (Homo sapiens) (UniProt P43354). Description: ATG_NURR1_TRANS: Attagene TRANS-FACTORIAL HepG2 Assay for human Nuclear Receptor Related Protein 1 (NURR1) (AID 2282985; active means hit-call score of the fitted dose curve at least 0.9, where 1 is the maximum). As to conditions: HepG2 Attagene TRANS reporter, mRNA readout. In outline:
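Read-out: reporter mRNA induction by RT-PCR plus capillary electrophoresis with fluorescence detection, after 24 h dosing of transfected HepG2 cells. Exogenous NR-Gal4 chimera activity drives GAL4-UAS reporter; activity fitted upward versus DMSO.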

The target in experiment [5] is Transcriptional activator Myb (Homo sapiens) (UniProt P10242). Description: ATG_Myb_CIS: Attagene CIS-FACTORIAL HepG2 Assay for human Myeloblastosis (Myb) Proto-Oncogene Transcription Factor (AID 2282986). As to conditions: HepG2 Attagene CIS-FACTORIAL Myb reporter transcription; actives raise or lower the signal. In outline: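 Using HepG2 liver cells bearing transiently transfected cis-promoter reporter constructs, the assay measures induction or loss of reporter mRNA after 24 hours of dosing. Detection used fluorescently labeled RT-PCR products separated by capillary electrophoresis.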

In experiment [6] the target is Nuclear respiratory factor 1 (Homo sapiens) (UniProt Q16656). As to the kind of experiment: ATG_NRF1_CIS: Attagene CIS-FACTORIAL HepG2 Assay for human Nuclear Respiratory Factor 1 (NRF1) Orphan Gene (AID 2282987). As to conditions: HepG2 NRF1 cis-element reporter, Attagene multiplex; actives raise or lower the signal. In outline: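 Reporter mRNA induction or loss in HepG2 cells after 24 h dosing; cis-regulated reporter constructs report endogenous transcription-factor activity. Quantified by RT-PCR/capillary electrophoresis fluorescence, DMSO-referenced.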

The nature of experiment [7]: ATG_NFI_CIS: Attagene CIS-FACTORIAL HepG2 Assay for human Nuclear Factor I (NFI) (AID 2282989). As to conditions: HepG2 cis-regulatory reporter, NFI response element transcription; actives raise or lower the signal. In outline: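 HepG2 cells transiently transfected with cis-element-driven multiplexed reporter transcription units, dosed for 24 h. Reporter mRNA quantified by RT-PCR, fluorescent labelling, HpaI digestion and capillary electrophoresis; bidirectional fit versus DMSO baseline.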

The target in experiment [8] is Myc proto-oncogene protein (Homo sapiens) (UniProt P01106). As to the kind of experiment: ATG_Myc_CIS: Attagene CIS-FACTORIAL HepG2 Assay for human Myelocytomatosis (Myc) Proto-Oncogene Transcription Factor (AID 2282990). As to conditions: HepG2, Attagene cis-reporter transcription factor activity; actives raise or lower the signal. In outline: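 Transiently transfected HepG2 cells bearing cis-promoter reporter units for endogenous transcription factors; 24 h exposure. Reporter mRNA measured by RT-PCR, 6-FAM primer extension, HpaI cut and capillary electrophoresis; bidirectional fit relative to DMSO.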

Experiment [9] in a line: ATG_NF_kB_CIS: Attagene CIS-FACTORIAL HepG2 Assay for human Nuclear Factor Kappa B (NF-kB) (AID 2282991). As to conditions: HepG2 Attagene cis-factorial NF-kB reporter mRNA; actives raise or lower the signal. In outline: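 DMSO served as negative control and baseline for bidirectional curve fitting. Transiently transfected HepG2 cells were dosed for 24 h, then reporter transcripts were measured by RT-PCR with capillary electrophoresis detection.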

A short description of experiment [10]: ATG_NRF2_ARE_CIS: Attagene CIS-FACTORIAL HepG2 Assay for human Nuclear Factor Erythroid 2 Related Factor 2 (NFR2) response to Antioxidant Response Elements (ARE) (AID 2282992).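 On AC50: reporter mRNA level measured by RT-PCR and capillary electrophoresis fluorescence.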 As to conditions: HepG2 Attagene ARE/NRF2 reporter, transcription factor activity; actives raise or lower the signal. In outline:
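Fluorescence intensity of reporter-specific cDNA fragments, separated by capillary electrophoresis, reflects mRNA induction in transfected HepG2 cells at 24 h. Activity is fitted bidirectionally, DMSO serving as baseline.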

The nature of experiment [11]: ATG_Oct_MLP_CIS: Attagene CIS-FACTORIAL HepG2 Assay for human Octamer-Binding Transcription Factor (Oct) (AID 2282993). As to conditions: HepG2 Attagene cis-factorial Oct reporter, mRNA; actives raise or lower the signal. In outline: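 HepG2 cells transiently transfected with cis-promoter-driven multiplexed reporter transcription units, dosed for 24 h. Reporter mRNA quantified by RT-PCR, fluorescent labelling, HpaI digestion and capillary electrophoresis; bidirectional fits versus DMSO baseline.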

The target in experiment [12] is Cellular tumor antigen p53 (Homo sapiens) (UniProt P04637). As to the kind of experiment: ATG_p53_CIS: Attagene CIS-FACTORIAL HepG2 Assay for human p53 Transcription Factor (AID 2282994). As to conditions: HepG2 p53 cis-element reporter, Attagene mRNA; actives raise or lower the signal. In outline: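 Transiently transfected HepG2 (multiple cis reporter transcription units); exposure 24 h; reporter RNA via RT-PCR, 6-FAM extension, 2 h HpaI digest at 37 C, CE detection; DMSO baseline.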

A short description of experiment [13]: BSK_3C_TissueFactor: BioMAP Diversity Plus: 3C Assay for Tissue Factor Biomarker Activity (AID 2282997). As to conditions: BioMAP 3C HUVEC, tissue factor biomarker readout; actives raise or lower the signal. In outline: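 Tissue Factor measured by ELISA, 24 h after treatment of primary HUVEC in the BioMAP 3C setting.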
Experiment [14] in a line: BSK_3C_uPAR: BioMAP Diversity Plus: 3C Assay for Urokinase-type plasminogen activator receptor (uPAR) Biomarker Activity (AID 2282998). As to conditions: BioMAP 3C HUVEC, uPAR biomarker ELISA; actives raise or lower the signal. In outline: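 Human umbilical vein endothelial primary cells were exposed to test chemical for 24 h. Cell-surface uPAR was then quantified by ELISA, and responses were fitted bidirectionally against DMSO as negative control and baseline.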
On the technique in general: An ELISA detects its analyte on a solid surface through an enzyme-linked reagent.

Experiment [15] in a line: BSK_3C_VCAM1: BioMAP Diversity Plus: 3C Assay for Vascular cell adhesion molecule 1 (VCAM1) Biomarker Activity (AID 2282999). As to conditions: BioMAP 3C HUVEC, VCAM1 ELISA, cytokine-stimulated; actives raise or lower the signal. In outline:
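HUVEC primary cells, 24 h compound exposure; VCAM-1 by ELISA; gain/loss of signal fitted bidirectionally vs DMSO baseline.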

A short description of experiment [16]: BSK_4H_Eotaxin3: BioMAP Diversity Plus: 4H Assay for Eotaxin 3 Biomarker Activity (AID 2283000).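 On outcome: CCL26 protein level quantified by ELISA in parallel with SRB cytotoxicity check.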 As to conditions: primary human endothelial cells (HUVEC); actives raise or lower the signal. In outline: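 Eotaxin-3 (CCL26) levels were measured by ELISA in HUVEC primary cultures 24 h post-dosing. Gain or loss of signal was fitted in both directions, with DMSO serving as baseline and negative control.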

Experiment [17] concerns the target Oxysterols receptor LXR-alpha (Homo sapiens) (UniProt Q13133). Description: ATG_LXRa_TRANS: Attagene TRANS-FACTORIAL HepG2 Assay for human Liver X Receptor alpha (LXRa) (AID 2282980; active means hit-call score of the fitted dose curve at least 0.9, where 1 is the maximum). As to conditions: HepG2 Attagene TRANS reporter, LXRa transactivation. In outline:
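HepG2 cells transiently transfected with GAL4-UAS reporter units for chimeric NR-Gal4 proteins, exposed to chemicals for 24 h. Reporter mRNA quantified by RT-PCR and capillary electrophoresis; gain of signal fitted relative to DMSO.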

Experiment [18] concerns the target Hepatocyte nuclear factor 4-alpha (Homo sapiens) (UniProt P41235). As to the kind of experiment: ATG_HNF4a_TRANS: Attagene TRANS-FACTORIAL HepG2 Assay for human Hepatocyte Nuclear Factor 4 alpha (HNF4a) (AID 2282982; active means hit-call score of the fitted dose curve at least 0.9, where 1 is the maximum). As to conditions: HepG2 HNF4a transactivation reporter, mRNA readout. In outline:
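Transient MRTU transfection of HepG2, 24 h dosing. Readout: reporter mRNA via RT-PCR + capillary electrophoresis, fluorescence; activity fit upward relative to DMSO control.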

Chain of Myc proto-oncogene protein (Homo sapiens) (P01106 whole entry, looked up): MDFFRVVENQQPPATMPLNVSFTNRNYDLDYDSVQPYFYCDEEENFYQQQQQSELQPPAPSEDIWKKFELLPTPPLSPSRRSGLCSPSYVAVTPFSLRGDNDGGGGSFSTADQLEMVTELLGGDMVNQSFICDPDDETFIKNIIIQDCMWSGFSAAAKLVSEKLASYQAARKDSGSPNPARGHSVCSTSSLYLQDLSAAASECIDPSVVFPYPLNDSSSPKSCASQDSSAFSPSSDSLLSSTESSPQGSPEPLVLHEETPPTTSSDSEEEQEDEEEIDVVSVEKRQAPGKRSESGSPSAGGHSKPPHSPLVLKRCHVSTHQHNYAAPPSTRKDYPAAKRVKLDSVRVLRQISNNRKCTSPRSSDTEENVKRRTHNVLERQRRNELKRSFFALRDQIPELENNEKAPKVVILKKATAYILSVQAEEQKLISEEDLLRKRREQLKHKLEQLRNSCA
Chain of Oxysterols receptor LXR-alpha (Homo sapiens) (Q13133 whole entry, looked up, the tested form may be a part): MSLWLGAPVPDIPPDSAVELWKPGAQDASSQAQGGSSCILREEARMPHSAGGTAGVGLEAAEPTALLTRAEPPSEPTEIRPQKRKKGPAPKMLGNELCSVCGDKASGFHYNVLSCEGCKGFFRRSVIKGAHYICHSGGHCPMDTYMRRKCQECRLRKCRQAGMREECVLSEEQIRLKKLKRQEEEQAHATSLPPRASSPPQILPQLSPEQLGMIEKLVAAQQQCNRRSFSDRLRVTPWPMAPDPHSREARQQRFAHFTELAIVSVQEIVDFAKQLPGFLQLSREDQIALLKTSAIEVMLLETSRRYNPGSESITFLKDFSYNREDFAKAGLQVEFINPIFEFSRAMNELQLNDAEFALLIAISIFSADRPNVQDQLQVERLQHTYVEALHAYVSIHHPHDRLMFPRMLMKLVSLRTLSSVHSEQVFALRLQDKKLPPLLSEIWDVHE
Chain of Transcriptional activator Myb (Homo sapiens) (P10242 whole entry, looked up): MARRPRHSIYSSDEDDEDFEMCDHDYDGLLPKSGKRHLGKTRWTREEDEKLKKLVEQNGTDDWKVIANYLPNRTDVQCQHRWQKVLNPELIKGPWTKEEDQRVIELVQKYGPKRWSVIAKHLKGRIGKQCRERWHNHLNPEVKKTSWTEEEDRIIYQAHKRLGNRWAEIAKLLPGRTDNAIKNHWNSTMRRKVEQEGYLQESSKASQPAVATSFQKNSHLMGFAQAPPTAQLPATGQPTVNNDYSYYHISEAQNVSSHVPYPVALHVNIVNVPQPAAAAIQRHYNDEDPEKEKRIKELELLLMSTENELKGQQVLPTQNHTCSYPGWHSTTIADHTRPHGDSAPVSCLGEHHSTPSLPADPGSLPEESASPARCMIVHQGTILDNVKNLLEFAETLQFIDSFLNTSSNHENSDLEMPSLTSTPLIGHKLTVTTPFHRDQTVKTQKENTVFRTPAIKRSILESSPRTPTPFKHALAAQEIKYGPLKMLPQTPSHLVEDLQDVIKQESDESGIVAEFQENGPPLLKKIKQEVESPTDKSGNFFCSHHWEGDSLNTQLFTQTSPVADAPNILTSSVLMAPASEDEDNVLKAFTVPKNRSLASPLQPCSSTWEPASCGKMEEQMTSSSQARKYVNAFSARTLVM
Chain of Nuclear respiratory factor 1 (Homo sapiens) (Q16656 whole entry, looked up): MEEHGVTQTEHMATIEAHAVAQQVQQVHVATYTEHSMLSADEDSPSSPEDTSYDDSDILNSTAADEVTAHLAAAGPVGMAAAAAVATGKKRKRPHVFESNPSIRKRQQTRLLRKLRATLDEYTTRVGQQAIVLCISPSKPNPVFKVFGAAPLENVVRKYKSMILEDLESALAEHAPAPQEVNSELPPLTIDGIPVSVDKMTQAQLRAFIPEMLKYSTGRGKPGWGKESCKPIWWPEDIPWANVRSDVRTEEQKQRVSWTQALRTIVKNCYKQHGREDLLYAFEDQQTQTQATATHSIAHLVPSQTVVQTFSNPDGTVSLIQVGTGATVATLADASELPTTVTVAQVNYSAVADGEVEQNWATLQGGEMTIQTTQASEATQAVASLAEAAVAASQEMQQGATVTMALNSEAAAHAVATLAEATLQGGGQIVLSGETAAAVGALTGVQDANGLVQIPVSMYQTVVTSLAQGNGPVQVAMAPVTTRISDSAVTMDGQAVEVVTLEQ
Chain of Hepatocyte nuclear factor 4-alpha (Homo sapiens) (P41235 whole entry, looked up): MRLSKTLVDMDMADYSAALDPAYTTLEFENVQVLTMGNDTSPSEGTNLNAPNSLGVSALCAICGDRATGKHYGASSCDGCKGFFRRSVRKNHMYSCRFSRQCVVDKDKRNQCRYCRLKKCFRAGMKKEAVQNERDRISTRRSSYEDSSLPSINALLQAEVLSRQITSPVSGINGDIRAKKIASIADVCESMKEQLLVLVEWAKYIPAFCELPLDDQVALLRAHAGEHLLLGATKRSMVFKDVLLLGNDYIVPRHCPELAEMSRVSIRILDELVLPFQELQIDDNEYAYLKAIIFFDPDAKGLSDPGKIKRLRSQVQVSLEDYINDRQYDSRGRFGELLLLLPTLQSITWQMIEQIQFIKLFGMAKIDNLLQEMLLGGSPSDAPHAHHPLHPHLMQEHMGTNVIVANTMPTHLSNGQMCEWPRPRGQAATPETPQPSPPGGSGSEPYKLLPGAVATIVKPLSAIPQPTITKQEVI
Chain of Bile acid receptor (Homo sapiens) (Q96RI1 whole entry, looked up, the tested form may be a part): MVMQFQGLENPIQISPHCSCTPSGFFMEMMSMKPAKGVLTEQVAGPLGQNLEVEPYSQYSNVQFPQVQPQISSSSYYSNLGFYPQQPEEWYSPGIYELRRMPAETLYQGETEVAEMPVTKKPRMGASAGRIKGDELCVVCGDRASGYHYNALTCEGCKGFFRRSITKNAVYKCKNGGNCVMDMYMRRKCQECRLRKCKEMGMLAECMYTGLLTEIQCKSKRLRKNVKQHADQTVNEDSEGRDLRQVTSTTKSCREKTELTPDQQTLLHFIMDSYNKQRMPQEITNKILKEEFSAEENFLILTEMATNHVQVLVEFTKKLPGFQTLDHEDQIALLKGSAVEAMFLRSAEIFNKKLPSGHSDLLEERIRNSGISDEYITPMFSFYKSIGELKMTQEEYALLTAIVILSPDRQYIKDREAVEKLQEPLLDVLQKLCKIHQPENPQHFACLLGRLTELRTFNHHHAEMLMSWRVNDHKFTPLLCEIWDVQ
Chain of Nuclear receptor subfamily 4 group A member 2 (Homo sapiens) (P43354 whole entry, looked up, the tested form may be a part): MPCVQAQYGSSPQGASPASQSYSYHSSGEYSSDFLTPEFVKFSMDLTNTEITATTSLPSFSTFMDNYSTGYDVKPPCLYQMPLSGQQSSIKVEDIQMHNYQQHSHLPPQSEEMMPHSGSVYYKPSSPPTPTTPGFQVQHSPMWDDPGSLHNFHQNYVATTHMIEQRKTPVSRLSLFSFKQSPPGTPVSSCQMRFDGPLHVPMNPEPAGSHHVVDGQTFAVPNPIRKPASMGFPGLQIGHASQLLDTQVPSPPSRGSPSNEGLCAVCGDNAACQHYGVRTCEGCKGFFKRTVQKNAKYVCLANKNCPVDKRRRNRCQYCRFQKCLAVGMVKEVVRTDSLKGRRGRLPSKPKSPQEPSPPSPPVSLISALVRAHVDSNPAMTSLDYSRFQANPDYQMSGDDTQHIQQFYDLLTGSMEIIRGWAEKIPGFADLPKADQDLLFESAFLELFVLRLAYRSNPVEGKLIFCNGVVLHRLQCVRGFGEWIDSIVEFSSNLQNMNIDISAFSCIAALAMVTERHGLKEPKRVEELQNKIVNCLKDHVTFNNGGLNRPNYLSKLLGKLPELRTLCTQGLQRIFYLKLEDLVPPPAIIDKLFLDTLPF
Chain of Cellular tumor antigen p53 (Homo sapiens) (P04637 whole entry, looked up): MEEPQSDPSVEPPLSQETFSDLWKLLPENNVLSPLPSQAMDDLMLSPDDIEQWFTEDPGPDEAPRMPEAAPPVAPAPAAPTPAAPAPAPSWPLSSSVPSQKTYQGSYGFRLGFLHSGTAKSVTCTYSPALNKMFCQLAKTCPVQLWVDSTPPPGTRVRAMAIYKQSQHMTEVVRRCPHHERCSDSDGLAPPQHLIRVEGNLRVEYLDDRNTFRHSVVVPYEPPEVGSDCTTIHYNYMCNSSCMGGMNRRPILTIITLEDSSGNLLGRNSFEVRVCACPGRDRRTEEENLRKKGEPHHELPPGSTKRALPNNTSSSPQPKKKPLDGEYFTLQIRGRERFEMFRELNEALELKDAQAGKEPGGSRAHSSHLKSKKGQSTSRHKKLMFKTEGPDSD

Regarding `CCN(Cc1cccnc1)C(=O)c1cccc(Cl)c1[C@]1(C)C(=O)N(Cc2ccc(OC)cc2OC)c2ccc(Cl)cc21`, the AC50 (usually the concentration at which the activity in the assay is half-maximal) in [1] was 2.58 µM (active); in experiment [4], 8.74 µM (active); in [6], 9.65 µM (active); in [10], 5.87 µM (active); in [11] it was 2.6 µM (active); in experiment [12], 4.98 µM (active). The AC50 in experiment [13] was 9.45 µM (active); in experiment [14] it was 5.85 µM (active); in experiment [15], 7.09 µM (active); in experiment [16], 11.4 µM (active). The outcome in [2], in [3], in experiment [5], in [7], in experiment [8] and in [9] was inactive.

Take `CCCCOC(=O)c1ccc(O)cc1`: the AC50 in experiment [1] was 66.1 µM (active); in [4], 100 µM (active); in [5] it was 162 µM (active); in experiment [6], 100 µM (active); in experiment [8], 100 µM (active); in [10] it was 100 µM (active) and 26.2 µM (active). For the same compound, the AC50 is 116 µM (active) in [11] and 7.85 µM (active) in experiment [13]. Moreover, the result in experiment [1], in experiment [17], in experiment [18], in [2], in experiment [3] and in experiment [4] was inactive. The compound was classed as inactive in experiment [5], in experiment [6], in experiment [8], in experiment [10], in experiment [11] and in experiment [12]. Also, the result in experiment [14], in experiment [15] and in experiment [16] was inactive.

As for `c1ccc2n[nH]nc2c1`, the compound was classed as inactive in [17], in experiment [2], in [4], in [5], in experiment [6] and in experiment [7]. Further, the call in [8], in [9], in [10], in [11], in [12] and in experiment [13] was inactive. Besides, the outcome in experiment [14], in [15] and in [16] was inactive.

In the case of `Cc1ccc(C(C)C)cc1`, the call in experiment [17], in experiment [2], in experiment [4], in [5], in experiment [6] and in [7] was inactive. The call in experiment [8], in experiment [10], in experiment [11], in [12], in experiment [13] and in [14] was inactive. Further, the outcome in experiment [15] and in experiment [16] was inactive.

With `CN(C)c1ccc(C(=C2C=CC(=[N+](C)C)C=C2)c2ccc(N(C)C)cc2)cc1`, the call in experiment [3], in experiment [5], in experiment [6], in experiment [7], in experiment [8] and in [11] was inactive. Also, the AC50 was 2.43 µM (active) in experiment [10]; 1.08 µM (active) in experiment [12]; 5.5 µM (active) in experiment [13]; 0.778 µM (active) in experiment [14]; 5.56 µM (active) in [15]; 1.17 µM (active) in experiment [16].

In the case of `Cc1cc(F)ccc1-c1cc(N2CC[C@@H](O)[C@H]2CO)ncc1N(C)C(=O)C(C)(C)c1cc(C(F)(F)F)cc(C(F)(F)F)c1`, the result in experiment [1], in [4], in experiment [5], in experiment [6], in experiment [7] and in experiment [8] was inactive. The compound was called inactive in [9], in [10], in experiment [11] and in experiment [12]. Moreover, the half-maximal activity concentration (AC50) in experiment [13] was 12.4 µM (active); in [14], 9.24 µM (active); in [15], 11.8 µM (active); in experiment [16], 12.5 µM (active).
